# Only some compounds are listed: those with a hit (about 6.9% of all), similar ones and a draw of the others.
# KB-V1 cytotox: kills drug-selected multidrug resistant KB-V1 cells | AID 1347076 | KB-V1 MDR cells viability, CellTiter-Glo, 72 h | hit rate 3.4% among 400,000 | Potency, µM (series often up to 46.1 µM), usual class: cytotoxic; also: potency is read from the fitted curve at half-maximal effect; % is scaled to controls: 0 for no effect and ±100 for the full control effect; nearly all actives have a fitted effect of over 60% in size
#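 Readout: CellTiter-Glo luminescence, 10 min after addition. Cells: KB-V1 MDR subline, 72 h at 37 degrees C with compound. Analysis: corrected, normalized data fitted to concentration-effect curves.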
# MCF10A rereplic: inducers of DNA re-replication in MCF 10A breast cells; MCF 10A DNA re-replication, Hoechst nuclear intensity, 48 h; Potency, µM (series often up to 46.1 µM), for inactives: at the highest dose activity, positive = re-replication, hits mostly activators; hit rate 2.9% among 350,000; AID 624296; also: potency is read from the fitted curve at half-maximal effect; % of control where 0% means no effect; nearly all actives have a fitted effect of over 50% in size
# SW480 rereplic: induces DNA re-replication in SW480 colon adenocarcinoma cells; SW480 DNA re-replication, Hoechst DNA content imaging, 48 h; hit rate 1.8% among 340,000; Potency, µM (series often up to 46.1 µM), without a hit: at the highest dose re-replication activation, actives largely listed as activators; AID 624297; also: potency is read from the fitted curve at half-maximal effect; % of control where 0% means no effect; nearly all actives have a fitted effect of over 55% in size
#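 Per well, 250 cells were exposed to pinned compound for 48 hr. Nuclear DNA was visualised with Hoechst (40 min, 37 C) and total object intensity recorded by fluorescence scanning.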
# ASM inhibitor: human S-ASM enzyme inhibition; P17405; placental ASM, HMU-PC fluorogenic substrate, 60 min; Potency, µM (top dose mostly 57.5 µM), for the others: top-dose activity change, negative = inhibition, hits mostly inhibitors; hit rate 0.006% among 340,000; AID 504937; also: potency is read from the fitted curve at half-maximal effect
# Target sequence (P17405 47-631 limits assumed): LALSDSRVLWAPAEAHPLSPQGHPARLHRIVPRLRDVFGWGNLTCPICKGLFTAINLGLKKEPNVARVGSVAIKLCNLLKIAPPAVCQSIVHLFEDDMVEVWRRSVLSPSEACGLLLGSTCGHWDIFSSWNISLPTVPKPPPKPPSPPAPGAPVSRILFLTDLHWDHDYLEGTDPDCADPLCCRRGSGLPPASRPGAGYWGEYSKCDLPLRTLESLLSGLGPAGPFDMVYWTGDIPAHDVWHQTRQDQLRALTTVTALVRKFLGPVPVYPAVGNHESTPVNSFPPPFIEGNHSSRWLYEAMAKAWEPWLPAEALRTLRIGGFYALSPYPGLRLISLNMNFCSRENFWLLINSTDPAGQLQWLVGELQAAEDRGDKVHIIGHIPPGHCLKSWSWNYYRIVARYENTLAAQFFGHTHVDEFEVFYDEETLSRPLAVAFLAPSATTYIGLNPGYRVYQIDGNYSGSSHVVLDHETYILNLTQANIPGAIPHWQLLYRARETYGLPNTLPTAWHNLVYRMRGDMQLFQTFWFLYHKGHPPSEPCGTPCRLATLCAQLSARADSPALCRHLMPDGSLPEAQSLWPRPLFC
#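 qHTS format. ASM enzyme prepared from human placenta hydrolyses the fluorogenic substrate HMU-PC0 (9 uM final) over 60 min at 37 °C after a 10 min compound preincubation.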
# KB-3-1 cytotox: kills parental KB-3-1 adenocarcinoma cells | KB-3-1 viability, CellTiter-Glo ATP luminescence, 72 h | Potency, µM (doses to about 46.1 µM), most hits filed as cytotoxic | hit rate 1.4% among 400,000 | AID 1347075; also: potency is read from the fitted curve at half-maximal effect; % is scaled to controls: 0 for no effect and ±100 for the full control effect; nearly all actives have a fitted effect of over 60% in size
#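 Here the drug-naive KB-3-1 line serves as comparator for MDR sub-line selectivity; cells received compound titrations, 72 h at 37 °C, then CellTiter-Glo readout.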
# Giardia kill: Giardia lamblia killing; hit rate 0.15% among 340,000; activity change, % at 7.66 µM, hits read low; AID 540267; Giardia lamblia trophozoite viability; in the data active = activity change below about -80%; inconclusive = between about -30% and that limit;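 also: parasites exposed to compound for two days anaerobically before the ATP read; % is scaled to controls: 0 for no effect and ±100 for the full control effect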
#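 Luminescent ATP signal served as the viability read-out, measured 15-30 min after adding ATP detection reagent to trophozoites that had been incubated with compounds for 48 hrs at 37 deg C anaerobically at 100 cells/well.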
# Numbers without * were called inactive; i = inactive; ? = inconclusive; . = no result given. Unless noted, calls follow the shape of the dose curve; as a rule, active = well fitted curve in the direction sought with a large enough effect; inconclusive = small, poorly fitted or top-dose-only effect, or another doubt; inactive = no such curve, though single readings can be large; an effect the other way counts as inactive or inconclusive.
SMILES,KB-V1 cytotox,MCF10A rereplic,SW480 rereplic,ASM inhibitor,KB-3-1 cytotox,Giardia kill
CC[N+](C)(C)c1ccc(/C=C/c2ccncc2)cc1,i,.,.,.,2.31µM*,.
Cc1cc2ccccc2cn1,i,.,.,.,i,.
COc1ccc(CCNc2nc3c(c(=O)n(C)c(=O)n3C)n2C)cc1OC,14.6µM*,6.2%,-2.7%,2.0%,i,-11.8
C#CCOCCOCCOCCNc1nc(N2CCN(C(=O)CCCCCCCCCCNC(=O)Cn3cc(CCCCCN)nn3)CC2)nc(N2CCN(C(=O)CCCCCCCCCCNC(=O)Cn3cc(CCCCCN)nn3)CC2)n1,i,-2.5%,-7.5%,-3.4%,i,0.8
Cc1cc(C)c(C(=O)COC(=O)c2cccc(S(=O)(=O)NCc3ccccc3)c2)cc1C,18.4µM*,12.7%,8.5%,-1.7%,i,0.0
CCOc1cc(NC(=O)c2ccco2)c(OCC)cc1NC(=O)COc1ccccc1C,?,2.06µM*,10.2%,39.4%,14.6µM*,20.1
COc1ccccc1Sc1nc(-c2ccccn2)ncc1OC,i,-3.5%,?,0.7%,?,-24.3
Nn1cnc2c(c1=O)C1(CCCCC1)Cc1ccccc1-2,?,?,?,1.1%,?,-4.9
NC(=O)Nc1ccc(C(=O)OCC(=O)N2CCCC2=O)cc1,i,3.6%,-1.3%,2.4%,i,-3.1
COc1ccc(CNC(=O)CNC(c2ccccc2)c2ccccc2)cc1OC,8.2µM*,20.4%,-2.8%,-0.2%,i,34.1
O=C(CSc1nc(-c2ccccc2)c(-c2ccccc2)o1)N1CCOCC1,?,16.4µM*,2.1%,-6.0%,?,-12.9
CCOC(=O)c1[nH]c(C)c(C(=O)c2cc(F)ccc2F)c1C,?,1.16µM*,1.03µM*,-1.7%,0.92µM*,-0.9
Cc1cccc(NC(=S)Nc2cccc(C)n2)n1,i,1.9%,0.9%,-4.1%,i,1.2
COC(=O)c1ccc(N=C2S/C(=C\c3cc(C)n(-c4cccnc4)c3C)C(=O)N2C)cc1,i,?,18.4µM*,14.3%,?,10.7
COc1cc(NC(=O)Nc2c[nH]c(=O)[nH]c2=O)cc(OC)c1OC,?,.,.,.,i,.
COc1ccc(C(=O)C[n+]2ccc(N(C)C)cc2)cc1,i,?,?,-0.3%,5.17µM*,-3.0
Clc1ccc(-c2nc3cnccn3c2NC2CCCC2)cc1,6.51µM*,20.6µM*,23.1µM*,263.5%,?,21.2
COc1ccccc1/C=C/C(=O)OCC(=O)Nc1cc(C(F)(F)F)ccc1N1CCOCC1,?,?,9.2µM*,-13.1%,?,-2.9
O=C(Cc1cccs1)NC1C(=O)N2C(C(=O)[O-])=C(C[n+]3ccccc3)CSC12 (configuration not stated),.,-2.3%,-1.5%,.,.,.
Cc1ccc(S(=O)(=O)CCC(=O)NC2CCCC2)cc1,i,1.2%,20.6µM*,1.4%,i,6.9
Cn1nnnc1Sc1ncnc2scc(-c3ccc(C#N)cc3)c12,?,?,2.5%,2.0%,?,-15.6
O=C(CSc1nc2ccccc2n1Cc1ccc(F)cc1)N1CCN(c2ccc(F)cc2)CC1,i,.,.,.,i,.
Cc1ccccc1Nc1c(-c2ccc(Cl)s2)nc2ccccn12,.,.,.,.,.,2.8
COc1ccc(CCNS(=O)(=O)c2ccc(N3CCCC3=O)cc2)cc1,i,?,0.4%,1.7%,i,-11.9
Cc1sc2ncnc(N3CCC(C(=O)N(C)CC(=O)Nc4cccc(F)c4)CC3)c2c1C,i,.,.,.,i,.
SMILES,KB-V1 cytotox,MCF10A rereplic,SW480 rereplic,ASM inhibitor,KB-3-1 cytotox,Giardia kill
CN(C)c1ccc(/C=C/c2ccnc3ccccc23)cc1N,i,.,.,.,i,.
CCCCN(CC)CCCNC(=O)c1cc2c(=O)n(C)c3ccccc3c2n1C,i,?,10.9%,-3.5%,16.4µM*,-4.0
O=c1c2ccccc2oc2cc(C#CC3(O)CCCCC3)ccc12,i,20.6µM*,2.6%,?,i,?
Nc1[nH]n2c(=O)c3c(nc2c1N=Nc1ccccc1)CCCC3,13µM*,?,12.5%,-16.1%,11.6µM*,-2.2
Cc1ccc(C)c(S(=O)(=O)N2CCCC2CNC(=O)C(=O)NCc2ccccn2)c1 (configuration not stated),i,-20.9%,18.4µM*,1.1%,i,6.0
O=C(NCc1ccccc1)C(c1cccs1)N(Cc1cccs1)C(=O)c1cnccn1 (configuration not stated),2.59µM*,?,9.3%,0.5%,i,-2.3
Cc1c(O)ccc2cc(S(=O)(=O)c3ccccc3)c(=O)oc12,i,4.11µM*,1.84µM*,i,i,-1.7
Cc1c(N/C(=N/S(=O)(=O)c2ccc(Cl)cc2)c2ccccc2)c(=O)n(-c2ccccc2)n1C,.,2.6%,-4.3%,.,.,.
N#Cc1nc(-c2ccc(Cl)cc2)oc1NCc1ccco1,i,14.6µM*,-5.2%,-5.0%,i,16.8
O=C(Nc1ccccc1N1CCCCC1)c1cccs1,i,20.6µM*,7.1%,-11.0%,i,-0.4
Cn1c(=O)c(=O)n(C)c2cc(NC(=O)c3cccc(F)c3)c(Cl)cc21,i,.,.,.,i,.
O=C(Cc1c(Sc2ccccc2)c2ccccc2n1Cc1ccccc1)NCCO,i,20.6µM*,11.3%,-12.4%,i,35.6
Cc1cccc(-c2c3c(=O)n(C)c(=O)n(C)c3cn2C2CCCCC2)c1,16.4µM*,?,4.0%,?,i,13.4
Cc1ccccc1Cn1ccc(NC(=O)c2nn(C)cc2[N+](=O)[O-])n1,?,6.51µM*,10.3µM*,.,i,-6.2
O=C(NN=C1CCCCCC1)c1cc(-c2ccccc2)nc2ccccc12,i,16.4µM*,5.1%,-0.5%,?,24.3
CC1(C)c2[nH]c3ccccc3c2C[C@H]2C(=O)N(Cc3cccc(F)c3)C(=O)N21,i,?,?,-17.7%,?,2.2
Cc1nc2c(OCC(=O)c3ccc(F)cc3)cccn2c1N(C)Cc1cccs1,i,.,.,.,i,.
